Measurements as given in PubChem BioAssay AID540313 (Sanford-Burnham Center for Chemical Genomics, 2011).
“And” between values parts separate entries of the source, which are not always exact repeats. Equal values may be shown once. The whole screen tested about 2,500 compounds, of which fewer than 10 were called active. A selection follows. Values without a mark were called inactive.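 How the source made its calls: active means inhibition of at least 30% at 20 µM; inactive means the rest.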

experiment: colorimetric readout interference by compounds, confirmation, artefact control for Scp-1 inhibitor project, biochemical, single concentration (AID 540313); conditions: Colorimetric interference counterscreen, malachite green absorbance 630 nm; at 20 µM; hits give high values;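 further: compounds added after enzyme reaction finished so only phosphate colour detection is probed; plate controls were DMSO wells with completed Scp-1 reaction for no effect and substrate wells lacking enzyme for full effect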

SMILES	apparent inhibition (interference)
O=C(N/N=C/c1ccco1)c1ccc(C(=O)N/N=C/c2ccco2)o1	-14.2%
C[N+](C)(C)CCNC(=O)c1cc[n+](Cc2ccccc2)c(/C=N/O)c1	-12%
Cc1cc(C(=O)OCC(=O)NCc2ccco2)c(C)n1-c1ccccc1	-9.53%
COc1cc(Cl)cc(C2NC(=O)NC(C)=C2C(=O)NCc2ccccc2)c1O (stereo not drawn)	-16.4% and -17.8%
O=C(COC(=O)c1cnc(Cl)c(Cl)c1)NCc1ccco1	-17.8%
O=C(COC(=O)c1ccccc1O)NCc1ccco1	-13.4%
COc1cccc(CC(=O)OCC(=O)NCc2ccc3c(c2)OCO3)c1	-8.18%
CC(C)CCOc1ccc(C(=O)C[N+]2(C)CCOCC2)cc1	-0.2%
CO/N=C(\C(=O)N[C@@H]1C(=O)N2C(C(=O)O)=C(COC(C)=O)CS[C@H]12)c1csc(N)n1 (stereo in doubt)	-15.6%
O=c1[nH]n(-c2ccc([N+](=O)[O-])cc2)c(=O)c2ccccc12	-12.9%
CCCCCN1CC(O)=C(c2nc(-c3ccc(Cl)cc3)cs2)C1=N	-5.98%
CC(=O)Nc1ccccc1Sc1ccc2c3c(cccc13)C(=O)N(c1ccc(C)cc1)C2=O	-10.1%
Cc1ccc(C2(C)NC(=O)N(CC(=O)Nc3ccccc3C(=O)N3CCCCC3)C2=O)cc1 (stereo not drawn)	-11.4%
O=C1CCC(CCC(=O)N2CCCC(C(=O)c3ccc(Cl)cc3)C2)=NN1 (stereo not drawn)	-3.23%
Cc1ccc(NC(=O)COC(=O)C2C3CC4OC(=O)C2C4C3)cc1Cl (stereo not drawn)	-4.6%
CC(C)c1ccc(NC(=S)NNc2ccc(Cl)c(C(=O)O)c2)cc1	-8.44%
COc1ccc(Cl)cc1NC(=O)CCS(=O)(=O)c1ccc(Br)cc1	-18.6%

SMILES	apparent inhibition (interference)
CS(=O)(=O)C1=NN2C(=N)/C(=C\c3ccc(OCCOc4ccccc4)cc3)C(=O)N=C2S1	-4.6%
CC[n+]1c(C)n(-c2ccccc2)c2ccc(NC(C)=O)cc21	-13.9%
Cc1ccc(NC(=O)c2cc(-c3ccc(C)o3)nc3ccccc23)nc1	-3.5%
O=C(Nc1cccnc1)c1cc2cc(Br)ccc2oc1=O	-8.18%
C[C@H](CO)N1C[C@H](C)[C@@H](CN(C)C(=O)NC2CCCCC2)Oc2ccc(NC(=O)c3ccncc3)cc2C1=O	-14.8%
O=C(Nc1cccc(F)c1)c1cc(-c2ccco2)nc2ccccc12	-4.88%
COc1ccc(NC(=O)CN(C)C(=O)/C=C/c2cn(Cc3ccccc3)nc2-c2cccnc2)cc1	-11.7%
Cc1ccn2c(=O)nc(SCC(=O)NCc3ccc4c(c3)OCO4)nc2c1	-8.16%
N#Cc1ccccc1CN1C(=O)S/C(=C/c2cccn2-c2cccc(C(=O)O)c2)C1=O	-14.7%
Cc1ccc(CCNC(=O)c2ccc3nc4ccccc4c(=O)n3c2)cc1	0.61%
Cc1ccc(SCC(=O)NC(=O)NCc2ccco2)c(C)c1	-4.05%
O=C(COC(=O)c1ccc(F)cc1F)Nc1ncccn1	-16.9%
CNS(=O)(=O)c1cccc(C(=O)OCC(=O)N2c3ccccc3NC(=O)C2(C)C)c1	-15.3%
COc1cccc2cc(-c3cc(=O)oc4cc(C)c(O)cc34)oc12	-23.3%
COC(=O)c1ccccc1NC(=O)C1(S(=O)(=O)c2ccc(Cl)cc2)CC1	-20.5%
O=C(CCC(=O)N/N=C/c1ccc(Br)o1)N/N=C/c1ccc(Br)o1	-16.4%
